Results filed as inconclusive are left out. The source made the active and inactive calls. Unless noted, the call rests on the fitted dose curve; in most records, active means well fitted curve in the direction sought with a large enough effect in the repeat runs; inconclusive means weak or mixed curves; inactive means no such curve, though single readings can be large; an effect the other way counts as inactive or inconclusive.
Columns and labels:
[1] = qHTS assay to identify small molecule agonists of the NFkB signaling pathway (AID 1159509; active means well fitted curve in the direction sought with a large enough effect in the signal ratio in the repeat runs, not every such curve was filed as active; the % refers to the signal ratio; further: series mostly up to about 61 µM)
Outline: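 Pathway activation was measured in ME-180 cells stably expressing beta-lactamase under NF-kB response element control. Substrate cleavage was read as the 460/530 nm emission shift after 5 hr compound incubation.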

[2] = qHTS assay to identify small molecule agonists of the NFkB signaling pathway - cell viability counter screen (AID 1159515; calls by dose curve; further: series mostly up to about 61 µM; nearly all actives have a fitted effect of over 55% in size)
Outline: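 Read by CellTiter-Glo luminescence (30 min, room temperature) in the wells also used for the beta-lactamase FRET read. ME-180 NFkB-bla cells at 2,000 per well were plated overnight, then exposed to compound for 5 hr at 37 C.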

[3] = qHTS assay to identify small molecule agonists of the endoplasmic reticulum stress response signaling pathway (AID 1159516; active means well fitted activation curve with a large enough effect in the signal ratio in the repeat runs, not every such curve was filed as active; the % refers to the signal ratio)
Outline: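 Ratiometric FRET readout (405 nm excitation; 460 and 530 nm emission) of a beta-lactamase gene driven by the ER stress response element, after 2 hr substrate loading. HeLa ESRE-bla cells were seeded overnight and treated with compounds for only 5 hr at 37 C.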

[4] = qHTS assay to identify small molecule agonists of the endoplasmic reticulum stress response signaling pathway - cell viability counter screen (AID 1159517; calls by dose curve; further: series mostly up to about 61 µM; nearly all actives have a fitted effect of over 50% in size)
Outline: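 In parallel with the ESRE reporter read, cytotoxicity was scored by CellTiter-Glo luminescence (30 min, room temperature) on HeLa ESRE-bla cells dosed for 5 hr.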

[5] = qHTS assay to identify small molecule antagonists of the retinoid-related orphan receptor gamma (ROR-gamma) signaling pathway - cell viability counter screen (AID 1159520); further: nearly all actives have a fitted effect of over 50% in size
Outline: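 Tet-on ROR gamma CHO cells were given compounds for 2 hr, then doxycycline hyclate at 1 uM final, and incubated 16 hr at 37 C. Viability was measured as ATP content by CellTiter-Glo luminescence.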

[6] = biological target: Nuclear receptor ROR-gamma (Homo sapiens) (UniProt P51449); test: qHTS assay to identify small molecule antagonists of the retinoid-related orphan receptor gamma (ROR-gamma) signaling pathway (AID 1159521;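 further: CHO cells with doxycycline inducible ROR-gamma driving an RORE luciferase reporter; top concentration of the series differs between compounds; nearly all actives have a fitted effect of over 50% in size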)
Outline: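 Luminescence readout (ONE-Glo, 30 min RT) after 16 h doxycycline induction; loss of signal scored as antagonism. CHO cells with TET-inducible RORγ and RORE-LUC reporter; compounds added 2 h before 1 uM final doxycycline.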

[7] = qHTS assay to identify small molecule agonists of the AP-1 signaling pathway - cell viability counter screen (AID 1159525; calls by dose curve; further: nearly all actives have a fitted effect of over 55% in size)
Outline: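 Same-well cytotoxicity counter screen of the Tox21 10K library in ME-180 cells. The readout is ATP-dependent luminescence after 5 h compound treatment. Data are normalised to DMSO and tetra n-octyl ammonium bromide controls.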

[8] = qHTS assay to identify small molecule agonists of the AP-1 signaling pathway (AID 1159526; calls by dose curve)
[9] = biological target: Retinoic acid receptor RXR-alpha (Homo sapiens) (UniProt P19793); test: qHTS assay to identify small molecule agonists of the RXR signaling pathway (AID 1159527; calls by dose curve; further: nearly all actives have a fitted effect of over 35% in size)
Sequence of Retinoic acid receptor RXR-alpha (Homo sapiens) (P19793 whole entry, looked up): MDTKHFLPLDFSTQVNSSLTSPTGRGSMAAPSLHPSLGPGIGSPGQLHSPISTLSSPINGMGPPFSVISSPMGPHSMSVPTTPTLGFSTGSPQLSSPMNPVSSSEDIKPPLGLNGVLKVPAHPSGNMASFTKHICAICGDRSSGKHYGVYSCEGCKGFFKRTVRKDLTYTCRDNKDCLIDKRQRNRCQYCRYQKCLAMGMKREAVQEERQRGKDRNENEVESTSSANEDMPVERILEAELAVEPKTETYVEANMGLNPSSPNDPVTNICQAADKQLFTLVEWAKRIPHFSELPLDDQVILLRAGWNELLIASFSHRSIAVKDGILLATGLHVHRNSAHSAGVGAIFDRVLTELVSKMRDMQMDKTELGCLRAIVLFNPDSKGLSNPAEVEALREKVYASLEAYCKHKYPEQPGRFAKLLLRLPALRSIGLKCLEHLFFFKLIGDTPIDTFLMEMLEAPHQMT
Outline: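 Agonist mode; 9-cis retinoic acid positive control. HEK 293T UAS-bla reporter cells, 2% charcoal-stripped FBS, 16 hr compound exposure at 37 C/5% CO2. LiveBLAzer B/G FRET substrate 2 hr RT; ex 405, em 460/530 nm.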

[10] = qHTS assay to identify small molecule agonists of the RXR signaling pathway - cell viability counter screen (AID 1159529); further: series mostly up to about 77 µM; nearly all actives have a fitted effect of over 50% in size
Outline: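 Luminescence from CellTiter-Glo (30 min, RT) measured viability in the same wells as the beta-lactamase reporter readout. Cells: GeneBLAzer RXR-alpha HEK 293T, 2% charcoal-stripped FBS. Compound exposure 16 hr, 37 C.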

[11] = qHTS assay to identify small molecule antagonists of the retinoid acid receptor (RAR) signaling pathway - cell viability counter screen (AID 1159551); further: nearly all actives have a fitted effect of over 35% in size
Outline: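 Cytotoxicity counter screen: ATP content quantified by CellTiter-Glo luminescence in C3RL4 cells treated 6 hr at 37 C with compound and retinol (1 uM final). Cells plated at 1,000/well and cultured overnight before dosing.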

[12] = qHTS assay to identify small molecule antagonists of the retinoic acid receptor (RAR) signaling pathway (AID 1159552; further: nearly all actives have a fitted effect of over 50% in size)
Outline: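 Luminescence from a RARE luciferase reporter in C3RL4 cells served as read-out. Cells received compounds together with 1 uM final retinol and incubated 6 hr at 37 C before detection reagent was added for 30 min at room temperature.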

[13] = qHTS assay to identify small molecule agonists of the retinoic acid receptor (RAR) signaling pathway (AID 1159553)
Outline: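 Luminescence was measured 30 min after luciferase reagent addition at room temperature. Before that, C3RL4 reporter cells (1,000 per well, plated overnight) were treated with compound for 6 hr at 37 C and 5% CO2.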

[14] = qHTS assay to identify small molecule antagonists of the estrogen related receptor (ERR) signaling pathway from Tox21 library - cell viability counter screen (AID 1224834); further: nearly all actives have a fitted effect of over 30% in size
Outline: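 CellTiter-Fluor fluorescence, read after 30 min at 37 C, measures viability of ERR cells. Cells plated at 2,000/well and incubated 6 h before pin-tool compound addition, then exposed 17.5 hours at 37 C.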

[15] = biological target: Luciferin 4-monooxygenase (Photinus pyralis) (UniProt P08659); test: qHTS assay to identify small molecule inhibitors of firefly luciferase (AID 1224835); further: series mostly up to about 120 µM; nearly all actives have a fitted effect of over 25% in size
Sequence of Luciferin 4-monooxygenase (Photinus pyralis) (P08659 whole entry, looked up): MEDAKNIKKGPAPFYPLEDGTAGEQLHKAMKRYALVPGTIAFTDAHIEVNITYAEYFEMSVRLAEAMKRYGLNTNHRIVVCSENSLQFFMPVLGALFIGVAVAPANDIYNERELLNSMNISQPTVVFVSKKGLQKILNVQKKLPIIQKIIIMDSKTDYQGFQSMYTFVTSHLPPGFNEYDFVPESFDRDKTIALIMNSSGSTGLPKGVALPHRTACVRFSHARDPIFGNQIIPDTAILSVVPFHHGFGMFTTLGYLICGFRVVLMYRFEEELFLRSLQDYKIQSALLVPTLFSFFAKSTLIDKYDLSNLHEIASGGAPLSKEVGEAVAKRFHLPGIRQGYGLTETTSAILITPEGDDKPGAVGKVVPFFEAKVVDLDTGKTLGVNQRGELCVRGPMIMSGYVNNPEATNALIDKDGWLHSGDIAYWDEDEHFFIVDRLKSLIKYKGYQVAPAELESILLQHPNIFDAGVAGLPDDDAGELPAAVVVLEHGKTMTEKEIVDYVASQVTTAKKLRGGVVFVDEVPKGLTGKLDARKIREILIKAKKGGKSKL
Outline: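 Biochemical qHTS: compounds run as interplate titrations against purified firefly enzyme, with D-luciferin and ATP each at its KM concentration. Light output recorded by CCD imaging.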

[16] = qHTS assay to identify small molecule agonists of the constitutive androstane receptor (CAR) signaling pathway - cell viability counter screen (AID 1224836); further: series mostly up to about 92 µM; nearly all actives have a fitted effect of over 45% in size
Outline: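 Viability read-out: CellTiter-Fluor fluorescence after 23 h compound exposure at 37 C/5% CO2 in double-stable HepG2-CYP2B6-hCAR cells, with PK11195 present at 0.75 uM final; compounds tested in 15-point titration.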

[17] = qHTS assay to identify small molecule antagonists of the constitutive androstane receptor (CAR) signaling pathway - cell viability counter screen (AID 1224837); further: series mostly up to about 92 µM; nearly all actives have a fitted effect of over 45% in size
Outline: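 Cytotoxicity counter-screen: CellTiter-Fluor fluorescence after 23 h compound exposure (15-point qHTS) in double-stable HepG2-CYP2B6-hCAR cells, with 50 nM CITCO added.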

[18] = biological target: Nuclear receptor subfamily 1 group I member 3 (Homo sapiens) (UniProt Q14994); test: qHTS assay to identify small molecule antagonists of the constitutive androstane receptor (CAR) signaling pathway (AID 1224838);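 further: HepG2 cells stably expressing hCAR with CYP2B6 luciferase reporter stimulated by CITCO; nearly all actives have a fitted effect of over 40% in size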
Sequence of Nuclear receptor subfamily 1 group I member 3 (Homo sapiens) (Q14994 whole entry, looked up): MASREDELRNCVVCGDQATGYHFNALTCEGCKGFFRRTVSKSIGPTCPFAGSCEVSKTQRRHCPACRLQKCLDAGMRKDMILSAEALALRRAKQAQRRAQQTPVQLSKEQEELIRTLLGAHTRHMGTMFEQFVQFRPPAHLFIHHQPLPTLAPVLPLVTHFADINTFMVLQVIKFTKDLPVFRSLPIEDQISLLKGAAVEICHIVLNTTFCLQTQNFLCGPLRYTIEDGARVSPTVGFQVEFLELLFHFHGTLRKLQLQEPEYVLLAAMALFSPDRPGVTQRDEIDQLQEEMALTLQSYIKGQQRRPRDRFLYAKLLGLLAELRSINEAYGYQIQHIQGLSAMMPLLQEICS
Outline: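 Antagonism measured as luciferase signal (ONE-Glo, 30 min, room temperature) in CAR-stimulated cells: HepG2-CYP2B6-hCAR double-stable line exposed 24 hr at 37 C to compound in a 15-point series plus 50 nM CITCO.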

[19] = biological target: Nuclear receptor subfamily 1 group I member 3 (Homo sapiens) (UniProt Q14994); test: qHTS assay to identify small molecule agonists of the constitutive androstane receptor (CAR) signaling pathway (AID 1224839);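 further: HepG2 cells stably carrying human CAR and a CYP2B6 luciferase reporter; series mostly up to about 92 µM; nearly all actives have a fitted effect of over 15% in size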
Outline: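 Luminescence read-out (ONE-Glo, 30 min, room temperature) from double-stable HepG2-CYP2B6-hCAR cells exposed 24 h to 15-point compound series in presence of 0.75 uM PK11195 final.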

Measured: Potency

CCCC(=O)OC/C=C(\C)CCC=C(C)C
inactive: all assays above

Fc1ccccc1
inactive: all assays above

CC1(C)O[C@H]2CC(=O)OC[C@]23[C@H]2CC[C@@]4(C)[C@H](c5ccoc5)OC(=O)[C@H]5O[C@]54[C@]2(C)C(=O)C[C@@H]13
inactive: all assays above

O=Cc1ccccc1Cl
inactive: all assays above

COc1cc(/C=C/C(N)=O)cc(OC)c1OC
inactive: all assays above

Cc1cc(C)c(C(=O)O)c(C)c1
inactive: all assays above

COC(=O)c1cccc(Cl)c1
inactive: all assays above

NCCOCCN
inactive: all assays above

Nc1nc(-c2ccccc2)c(Br)c(=O)[nH]1
inactive: all assays above

CC1(C)[C@H]2CC[C@](C)(C2)[C@H]1O
inactive: all assays above

COP(=O)(O)OP(=O)(O)OC
inactive: all assays above

[O-][n+]1cccc(/C(Cl)=N/OC[C@@H](O)CN2CCCCC2)c1
inactive: all assays above

CC(=O)CC(=O)Nc1ccc(C)cc1C
inactive: all assays above

CCCCCCCCCCOC(C)=O
inactive: all assays above

CC(=O)O[Si](C)(OC(C)=O)OC(C)=O
inactive: all assays above

From PubChem BioAssay (Tox21)
